Measured values published in the supplement of paper PMC10477191.
± gives the standard deviation of the averaged measurements.

test system: Drosophila ezoana antennal basiconic sensillum ab10; experiment: odor-evoked OSN spike response (post minus pre-stimulus); higher = stronger neuronal excitation; conditions: odor dilution: 10^-4
Description: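 Single sensillum recordings from antennal basiconic sensilla of D. ezoana. A 500 ms pulse of odorant (10^-4 in mineral oil or DMSO) was delivered; the response is the change in action potential frequency between the 1 s pre- and post-stimulus windows (spikes/s).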

| Structure (SMILES) | odor-evoked OSN spike response [spikes/s] |
| --- | --- |
| CC(C)=O [acetone] | 76.3 ± 21 |
